Experimental data from PubChem BioAssay AID1159580 (chemical genetic matrix, 2015).
Values joined by “and” are separate entries in the source; they are usually repeats but may differ in a detail not shown here. Equal entries are not always repeated. The campaign covered roughly 5,500 compounds. About 2,000 (36%) were called active. About 18% were inconclusive and are not listed. No stated cut-off is given here; in the data, active means normalized growth mostly below about 0.91 (no sharp cut-off); inconclusive means no clear call, values can overlap the other calls; inactive means mostly above about 0.92. Some of the results follow.

Assay: chemical genetic growth profiling, strain panel (AID 1159580);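 further: tested at 20 µM; growth read once vehicle control cultures reached saturation at 30 °C; 1 = growth at the plate median or of vehicle wells; lower values mean less growth of the strain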
Conditions: S. cerevisiae deletion strains, growth OD

Measured: normalized growth

C[N+](C)(C)CC(O)CC(=O)O (stereo unspecified)
inactive: locus YAL013W, strain DEP1, active compounds read low 1.02 | locus YAL021C, strain ccr4, active compounds read low 1.01 | locus YAL026C, strain drs2, active compounds read low 0.982 | locus YAL030W, strain snc1, active compounds read low 0.982 | locus YBL061C, strain skt5, active compounds read low 0.977 | locus YBR009C, strain hhf1, active compounds read low 1 | locus YBR021W, strain FUR4, active compounds read low 0.992 | locus YBR023C, strain chs3, active compounds read low 0.985 | locus YBR171W, strain sec66, active compounds read low 0.981 | locus YBR229C, strain ROT2, active compounds read low 1 | locus YBR231C, strain swc5, active compounds read low 0.974 | locus YBR279W, strain paf1, active compounds read low 0.998 | locus YCL011C, strain gbp2, active compounds read low 0.978 | locus YCL016C, strain dcc1, active compounds read low 0.96 | locus YCL029C, strain bik1, active compounds read low 1 | locus YCL069W, strain vba3, active compounds read low 0.981 | locus YCR088W, strain abp1, active compounds read low 0.986 | locus YDL005C, strain med2, active compounds read low 0.98 | locus YDL035C, strain GPR1, active compounds read low 1.02 | locus YDL040C, strain nat1, active compounds read low 0.982 | locus YDL074C, strain BRE1, active compounds read low 1.01 | locus YDL101C, strain DUN1, active compounds read low 1 | locus YDL134C, strain PPH21, active compounds read low 1.01 | locus YDL185W, strain tfp1, active compounds read low 0.996 | locus YDL192W, strain arf1, active compounds read low 0.997 | locus YDR001C, strain nth1, active compounds read low 0.975 | locus YDR069C, strain doa4, active compounds read low 1.01 | locus YDR101C, strain arx1, active compounds read low 0.983 | locus YDR137W, strain rgp1, active compounds read low 0.972 | locus YDR150W, strain NUM1, active compounds read low 1.01 | locus YDR159W, strain sac3, active compounds read low 1.02 | locus YDR162C, strain NBP2, active compounds read low 1 | locus YDR195W, strain ref2 0.96 | locus YDR297W, strain sur2, active compounds read low 0.998 | locus YDR318W, strain mcm21, active compounds read low 0.999 | locus YDR334W, strain swr1, active compounds read low 0.969 | locus YDR335W, strain msn5, active compounds read low 0.971 | locus YDR388W, active compounds read low 1.01 | locus YDR392W, strain spt3, active compounds read low 0.973 | locus YDR502C, strain sam2, active compounds read low 1.02 | locus YEL003W, strain gim4, active compounds read low 0.986 | locus YEL037C, strain rad23, active compounds read low 0.969 | locus YEL061C, strain CIN8 (second series), active compounds read low 0.981 | locus YEL061C, strain CIN8, active compounds read low 1 | locus YER015W, strain faa2, active compounds read low 0.977 | locus YER016W, strain bim1, active compounds read low 0.965 | locus YER110C, active compounds read low 0.991 | locus YER111C, strain swi4, active compounds read low 0.96 | locus YER155C, strain BEM2 (second series), active compounds read low 0.965 | locus YER155C, strain BEM2, active compounds read low 0.995 | locus YER167W, strain BCK2, active compounds read low 0.995 | locus YFR010W, strain ubp6, active compounds read low 1 | locus YGL078C, strain dbp3, active compounds read low 1 | locus YGL086W, strain mad1, active compounds read low 0.998 | locus YGL167C, strain pmr1, active compounds read low 0.98 | locus YGL173C, strain kem1, active compounds read low 0.968 | locus YGL227W, strain vid30, active compounds read low 0.985 | locus YGL240W, strain doc1, active compounds read low 0.998 | locus YGL248W, strain PDE1, active compounds read low 1 | locus YGL253W, strain hxk2, active compounds read low 0.957 | locus YGR078C, strain PAC10, active compounds read low 1 | locus YGR135W, strain pre9, active compounds read low 0.994 | locus YGR229C, strain SMI1, active compounds read low 1.02 | locus YGR252W, strain gcn5, active compounds read low 1 | locus YHR013C, strain ard1, active compounds read low 0.95 | locus YHR027C, strain rpn1, active compounds read low 0.984 | locus YHR030C, strain SLT2, active compounds read low 1 and 0.979 | locus YHR079C, strain IRE1 (second series), active compounds read low 0.999 | locus YHR079C, strain IRE1, active compounds read low 0.976 | locus YHR094C, strain hxt1, active compounds read low 0.996 | locus YHR129C, strain ARP1, active compounds read low 0.999 | locus YHR142W, strain chs7, active compounds read low 0.968 | locus YHR200W, strain rpn10, active compounds read low 1 | locus YIL066C, strain RNR3, active compounds read low 1.02 | locus YIL073C, strain SPO22, active compounds read low 1.04 | locus YIL125W, strain kgd1, active compounds read low 1 | locus YIR030C, strain dcg1, active compounds read low 0.998 | locus YJL092W, strain hpr5, active compounds read low 0.984 | locus YJL095W, strain BCK1 (second series), active compounds read low 0.974 | locus YJL095W, strain BCK1, active compounds read low 1 and 0.989 | locus YJL115W, strain asf1, active compounds read low 0.977 | locus YJL129C, strain trk1, active compounds read low 0.983 | locus YJL134W, strain LCB3, active compounds read low 1 | locus YJL154C, strain vps35, active compounds read low 0.975 | locus YJL164C, strain tpk1, active compounds read low 0.989 | locus YJL166W, strain qcr8, active compounds read low 1.02 | locus YJL168C, strain set2, active compounds read low 0.997 | locus YJL187C, strain SWE1 (second series), active compounds read low 1.01 | locus YJR043C, strain POL32, active compounds read low 1 | locus YJR066W, strain TOR1, active compounds read low 0.929 | locus YJR075W, strain HOC1, active compounds read low 1.01
